The structures appear in SMILES notation. The whole screen tested about 380,000 compounds, of which about 25 (0.007%) were called active. The call rests on the fitted dose curve; in most records, active means well fitted activation curve with a large enough effect; inconclusive means small, poorly fitted or top-dose-only effect; inactive means no such curve, though single readings can be large or run the other way. Only a sample is shown.

The results in this text go back to PubChem BioAssay AID624172 (National Center for Advancing Translational Sciences (NCATS), 2012).

Sequence of Glucagon-like peptide 1 receptor (Homo sapiens) (P43220 whole entry, looked up): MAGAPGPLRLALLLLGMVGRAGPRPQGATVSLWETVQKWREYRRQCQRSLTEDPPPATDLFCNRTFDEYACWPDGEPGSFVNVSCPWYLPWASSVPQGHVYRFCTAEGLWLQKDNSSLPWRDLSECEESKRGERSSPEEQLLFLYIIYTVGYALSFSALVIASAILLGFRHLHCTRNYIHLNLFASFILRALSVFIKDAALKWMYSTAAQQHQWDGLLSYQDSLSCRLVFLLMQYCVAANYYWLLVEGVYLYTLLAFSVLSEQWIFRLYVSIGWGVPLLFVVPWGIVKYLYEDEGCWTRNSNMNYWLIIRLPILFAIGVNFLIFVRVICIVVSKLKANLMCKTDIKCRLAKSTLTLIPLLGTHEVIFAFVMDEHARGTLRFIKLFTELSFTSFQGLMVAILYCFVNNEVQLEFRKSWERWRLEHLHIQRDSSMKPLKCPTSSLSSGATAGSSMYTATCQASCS

The assay concerns the target Glucagon-like peptide 1 receptor (Homo sapiens) (UniProt P43220). In words: qHTS of GLP-1 Receptor Agonists. Further: % of control where 0% means no effect. Particulars: HEK293 GLP-1R CRE-luciferase, luminescence, 4-6 h, cells express a hypersensitive GLP-1R form; series mostly up to 45.6 µM; activation: at the top concentration. An excerpt:
The overall goal of this project was to develop a novel assay for discovering small molecule ligands for class B1 G protein-coupled receptors (GPCRs). Very few agonists (or inverse agonists) with generally weak activity for this entire group of physiologically important receptors are known to date. To establish proof-of-principle that this critical bottleneck can be overcome with a suitable screening approach, our studies focused on the class B1 receptor for glucagon-like peptide-1 (GLP-1R), a potential therapeutic target for diabetes and neurodegenerative disease.
The assay was developed in a "mix and measure" format using a cell-based functional readout. Toward this goal, stably transfected HEK293 cell clones were established that co-express (i) a cAMP-responsive luciferase reporter gene, and (ii) GLP-1Rs that upon ligand interaction either stimulate (agonists) or inhibit (inverse agonists) luciferase activity. In different cell lines to be used for screening, expressed GLP-1Rs are specifically optimized for high sensitivity detection of either weak agonists (hypersensitive receptor) or inverse agonists (constitutively active receptor mutant). In addition, control cell lines were developed that express either the cAMP-responsive reporter gene without recombinant GLP-1Rs (enabling initial exclusion of GLP-1R independent effects of candidate probes), or the reporter gene together with wild type GLP-1Rs (for confirmation of probe activity at this receptor), or the reporter gene in combination with the constitutively active orphan receptor GPR119 (enabling initial exclusion of GLP-1R independent inhibitory effects of candidate inverse agonists).
To that end, this assay was optimized for 1536-well format and screened against the MLSMR.
NIH Molecular Libraries Probe Production Network [MLPCN]
NIH Chemical Genomics Center [NCGC]
PI Name: Martin Beinborn, Tufts Medical Center
In a white solid 1536-well plate, 6 uL of cells are dispensed in DMEM without phenol red, 10% Nu serum, and 1% pen-strep medium. The plates are then incubated for 12 hours at 37 deg C at 5% CO2 before 23 nL of compounds are added. After a 4-6 hr incubation at37 deg C and 5% CO2, 3 uL of detection reagent are added and after a 12 min incubation at RT, a luminescent read is obtained on the ViewLux.
For `COc1ccccc1-c1ccnc2[nH]n(-c3ccccc3)c(=O)c12`, the “activation” value is 0.335% (inactive). Take `CN(C)CCCn1c(-c2ccc(Cl)cc2)csc1=Nc1ccccc1`: the “activation” value is 15.8% (inactive). The same measure, in the same setting: the value for `COc1cc(C[C@H]2NCCc3cc(O)c(O)cc32)cc(OC)c1OC` was 25.4% (inactive); that for `O=C(Nc1cccc2cccnc12)c1cccc2c(Br)cccc12` was 0.0139% (inactive); that for `COc1ccc(CCNC(=O)CCc2c(C)nc3c(c(C)nn3-c3ccc(C)c(C)c3)c2C)c(OC)c1OC` was -0.6% (inactive).

Regarding `CCn1cc(C(=O)OCC(=O)Nc2cc(C)cc(C)c2)c(=O)c2ccc(C)nc21`, the “activation” value is -2.48% (inactive). On the same count and under the same terms, the value for `CN(CC(=O)Nc1ccccc1F)S(=O)(=O)c1ccc2c(c1)c(=O)n(C)c(=O)n2C` was -1.36% (inactive); that for `Cc1c(O)cc2c(c1C)O[C@](C)(CCC[C@H](C)CCC[C@H](C)CCCC(C)C)CC2` was 7.18% (inactive); that for `COc1ccc(C2(C#N)CCC(C(=O)O)CC2)cc1OC1CCCC1` (stereo not drawn) was -2.56% (inactive).

Turning to `Cc1ccc(NC(=O)c2oc3ccccc3c2NC(=O)Cc2cccs2)cc1`, the “activation” value was 0.593% (inactive).

For the compound `NNc1nnc(NN)c2ccccc12`, the “activation” value was 12.5% (inactive). Same read-out and setting: the value for `O=C(C1CCCN(S(=O)(=O)c2cccc3nonc23)C1)N1CCN(c2ccccc2F)CC1` (stereo not drawn) was -1.48% (inactive).

For the compound `COc1cccc(NC(=O)N(Cc2cn(C)c3ccccc23)C2CCCCCC2)c1`, the “activation” value is -6.68% (inactive).

For `COc1ccc2[nH]c3c(c2c1)CCN(C(=O)CCC1CCCC1)C3c1ccc(F)cc1` (stereo not drawn), the “activation” value was 0.944% (inactive). The same measure, in the same setting: the value for `Nc1ccccc1N` was 1.01% [at 96 µM] (inactive); that for `NNc1nnc(Cc2ccncc2)c2ccccc12` was -3.34% (inactive). On the same count and under the same terms, the value for `CC(=O)OCC(=O)[C@@]1(O)CC[C@@H]2[C@H]3CCC4=CC(=O)C=C[C@]4(C)[C@]3(F)[C@@H](O)C[C@@]21C` was -1.89% [at 19.8 µM] (inactive); that for `CCC(CC)C(=O)N1CCc2cc(OC)c(OC)cc2C1COc1ccc(F)cc1` (stereo not drawn) was 18.6% (inactive); that for `CCC[C@H]1C(=O)N2C(N(C)C)=Nc3ccc(C)cc3N2C1=O` was 2.77% [at 19.8 µM] (inactive). Take `C=C1C(=CC=C2CCC[C@@]3(C)[C@@H]2CC[C@H]3[C@H](C)CCCC(C)C)C[C@@H](O)C[C@@H]1O`: the “activation” value is 7.68% (inactive). As for `O=C1C(c2[nH]c3ccccc3c2O)=Nc2ccccc21`, the “activation” value is 17.2% (inactive).

In the case of `CC(=O)OC[C@H]1O[C@@H](O[C@H]2[C@H](O)[C@@H](OC(=O)c3ccccc3C(=O)O)[C@H](O)O[C@@H]2COC(C)=O)[C@H](O)[C@@H](OC(=O)c2ccccc2C(=O)O)[C@@H]1O`, the “activation” value was 5.47% (inactive). With `COc1ccc(CNC(=O)c2cc3cccc(OC)c3oc2=O)cc1`, the “activation” value was -5.88% (inactive).

Take `O=C(C1CC1)N1CCc2cc(Br)cc(S(=O)(=O)N3CCN(c4ccccc4F)CC3)c21`: the “activation” value was 0.0455% (inactive). Still for that read-out and setting: the value for `O=C(O)CCC(=O)O` was -1.33% (inactive).

With `COc1ccc(OC)c([C@H](O)CNC(=O)CN)c1`, the “activation” value is 1.93% [at 19.8 µM] (inactive). The same measure, in the same setting: in the case of `O=C(NC1CCCCC1)c1ccc2c(c1)N(Cc1ccc(Cl)cc1)C(=O)c1ccccc1S2=O` (stereo not drawn) it was -3.48% (inactive). Still for that read-out and setting: the value for `Cc1ccc(C)c(CN2C(=O)c3ccccc3S(=O)c3ccc(C(=O)N4CCOCC4)cc32)c1` (stereo not drawn) was -0.515% (inactive).

Consider `COc1ccc(S(=O)(=O)NCCSc2nnnn2-c2ccccc2)cc1`, for which the “activation” value was 0.741% (inactive). `CC(=O)OC1C([N+]2(C)CCCCC2)C[C@H]2C3CC[C@H]4C[C@H](OC(C)=O)C([N+]5(C)CCCCC5)CC4(C)C3CCC12C` (stereo partly drawn): the “activation” value was -1.14% (inactive). Take `CCOC(=O)Cc1cccc(-c2cc(CCCCCCc3ccc(O[C@H]4O[C@H](COC(C)=O)[C@@H](OC(C)=O)[C@H](OC(C)=O)[C@@H]4OC(C)=O)c(-c4cccc(CC(=O)OCC)c4)c3)ccc2O[C@H]2O[C@H](COC(C)=O)[C@@H](OC(C)=O)[C@H](OC(C)=O)[C@@H]2OC(C)=O)c1`: the “activation” value is 2.49% (inactive).

For `O=C(CCn1c(=O)c2ccccc2n(Cc2ccc(Cl)cc2)c1=O)NCc1ccc2c(c1)OCO2`, the “activation” value is -0.608% (inactive). As to `COc1ccc(-c2nc3ccccc3s2)cc1NC(=O)COc1ccccc1C`, the “activation” value is 5.28% (inactive).

In the case of `CSc1ccc(C2C(C(=O)Nc3ccccc3)=C(C)Nc3nc4ccccc4n32)cc1` (stereo not drawn), the “activation” value is 5.83% (inactive). Same read-out and setting: in the case of `O=C(O)[C@@H](S)[C@H](S)C(=O)O` it was -4.55% (inactive). On the same count and under the same terms, the value for `CCC(C)C1OC2(C=CC1C)CC1CC(C/C=C(/C)C(OC3CC(OC)C(OC4CC(OC)C(NC(C)=O)C(C)O4)C(C)O3)C(C)/C=C\C=C3\COC4C(O)C(C)=CC(C(=O)O1)C34O)O2` (stereo not drawn) was -1.5% (inactive).

For `CC1(C)OC[C@@H](COC(=O)CCc2ccc(OC[C@@H](O)CNCCNC(=O)N3CCOCC3)cc2)O1`, the call was inactive. Consider `CCc1nc2onc(C)c2c(=O)n1CC(=O)O`, for which the “activation” value was -2.43% (inactive). The same measure, in the same setting: in the case of `CC1=C(C(=O)OCC2CCCCC2)C(c2c(F)cccc2Cl)CC(=O)N1` (stereo not drawn) it was 0.542% (inactive). Take `CCCCCn1c(CCNC(=O)c2ccc(F)cc2)nc2ccccc21`: the “activation” value was -6.1% (inactive). Still for that read-out and setting: in the case of `O=c1cc2nc(-c3ccccc3)nc(SCCOc3ccc(Cl)cc3)n2[nH]1` it was 0.394% (inactive); in that of `C[C@H]1C[C@H]2[C@@H]3CCC4=CC(=O)C=C[C@]4(C)[C@@H]3C(=O)C[C@]2(C)[C@@]1(O)C(=O)CO`, 8.98% (inactive); in that of `COc1cc2c(cc1OC)CC(=O)N(CCCN(C)C[C@H]1Cc3cc(OC)c(OC)cc31)CC2`, -1.07% (inactive).
